About 83,000 compounds went through this panel and 20% of them were active in at least one assay; those are over-represented in the sample as a whole.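 Method: cells in 96-well plates; compound added at one concentration; 48 h incubation; percent growth measured; values under 10 scored active.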 Unmarked numbers belong to inactive results. Activity calls are given as the source filed them.

Test systems include NCI-H23 lung; NCI-H226 lung; NCI-H322M lung; HOP-62 NSCLC; NCI-H460 lung; HOP-92 NSCLC; NCI-H522 lung; 786-0 renal; COLO 205 colon; DU-145 prostate; K-562 leukemia; MALME-3M melanoma; MDA-MB-231 breast; RXF 393 renal; SF-268 CNS; SF-295 CNS; SF-539 CNS; UACC-257 melanoma; M14 melanoma; A549/ATCC NSCLC.
Common to all, as to test: NCI-60 one-dose screen, 48 h (100 = growth as untreated, 0 = no growth, -100 = all killed)
Conditions in all cases: 10 µM unless noted

As for `CN1[C@@H]2CC[C@H]1/C(=C\c1ccccc1)C1=C2[C@@H](c2ccccc2)C(C#N)=C(N)O1`, the growth in the test on NCI-H23 lung was 78.6%; in the test with NCI-H226 lung, 67.2%; in the test on NCI-H322M lung, 94.8%; in the test with HOP-62 NSCLC, 90.6%; with NCI-H460 lung it was 92.7%; in the test with HOP-92 NSCLC it was 78.7%. Moreover, the growth with NCI-H522 lung is 74%; in the test on 786-0 renal, 73.4%; with COLO 205 colon, 80.4%; in the test with DU-145 prostate it was 51.5%; in the test with K-562 leukemia it was 64.4%; in the test on MALME-3M melanoma, 88.8%. Moreover, the growth in the test on MDA-MB-231 breast was 94.9%; with RXF 393 renal, 63%; in the test on SF-268 CNS, 77%; in the test on SF-295 CNS, 83.8%; in the test on SF-539 CNS it was 97.8%; with UACC-257 melanoma it was 54.6%. Further, in the test with M14 melanoma, the growth is 75.6%.
Turning to `Cc1sc2c(c1C)c(=O)nc1c(-c3nc(-c4ccccc4)cs3)n[nH]n12`, the growth in the test on NCI-H23 lung was 91.9%; in the test on NCI-H226 lung it was 89.9%; in the test on NCI-H322M lung, 101%; in the test on HOP-62 NSCLC, 92.4%; with NCI-H460 lung, 96.2%; with NCI-H522 lung, 94.3%. In addition, the growth in the test with A549/ATCC NSCLC was 93%; with 786-0 renal it was 103%; in the test with COLO 205 colon it was 102%; in the test with DU-145 prostate, 104%; in the test on K-562 leukemia, 94.5%; in the test with MALME-3M melanoma, 98.1%. The growth with MDA-MB-231 breast is 93.3%; in the test on SF-268 CNS, 96.2%; in the test with SF-295 CNS, 88.7%; with SF-539 CNS, 96.3%; in the test with M14 melanoma it was 96.2%.
For the compound `COc1cccc(Nc2ncnn3ccc(CN4CC[C@@H](N)[C@H](O)C4)c23)c1`, the growth is 36.3% in the test with NCI-H23 lung; 5.97% (active) in the test on NCI-H226 lung; 0.241% (active) with NCI-H322M lung; 18.7% with HOP-62 NSCLC; 73.8% in the test with NCI-H460 lung; 14.4% with NCI-H522 lung. Also, the growth in the test on A549/ATCC NSCLC is 12.1%; with 786-0 renal, 13.1%; in the test on COLO 205 colon it was 34.6%; in the test on DU-145 prostate, 27.1%; in the test with K-562 leukemia, 2.52% (active); in the test with MALME-3M melanoma, 86.4%. In addition, the growth is 31.3% in the test on MDA-MB-231 breast; -41.4% (active) with RXF 393 renal; 45.1% in the test on SF-268 CNS; 72.9% with SF-295 CNS; -2.77% (active) in the test on SF-539 CNS; 76.1% in the test on UACC-257 melanoma. In addition, in the test on M14 melanoma, the growth is 96%.
Consider `CCCC(=O)OCC1OC(n2cnc3c(=S)nc(N)[nH]c32)C(OC(=O)CCC)C1OC(=O)CCC` (stereo not given), for which the growth in the test with NCI-H23 lung is 28.9%; in the test on NCI-H226 lung, 33.3%; with NCI-H322M lung, 55.5%; in the test on HOP-62 NSCLC, 23.1%; with NCI-H460 lung, 34.8%; in the test on NCI-H522 lung, -5.66% (active). Also, the growth in the test on A549/ATCC NSCLC was 92.4%; in the test on 786-0 renal, 21.5%; in the test with COLO 205 colon, 79.2%; in the test with DU-145 prostate it was 27.3%; in the test with MALME-3M melanoma, 29.9%; in the test with MDA-MB-231 breast, 38.9%. The growth in the test on SF-268 CNS is 38.8%; in the test with SF-295 CNS, 19.8%; with SF-539 CNS it was 26.7%; with M14 melanoma it was 13.9%.
For the compound `O=C(COc1ccc(/C=C2\Cc3ccc(Cl)cc3C2=O)cc1)Nc1nccs1`, the growth in the test with NCI-H23 lung is 88.9%; with NCI-H226 lung, 98.4%; in the test with NCI-H322M lung, 118%; in the test on HOP-62 NSCLC, 101%; in the test with NCI-H460 lung it was 95.2%; in the test on NCI-H522 lung, -7.85% (active). In addition, the growth in the test with A549/ATCC NSCLC is 83.7%; in the test on 786-0 renal, 95.8%; with COLO 205 colon, 124%; in the test with DU-145 prostate, 118%; in the test with K-562 leukemia, 121%; with MALME-3M melanoma, 126%. For the same compound, the growth with MDA-MB-231 breast is 92.2%; in the test on RXF 393 renal it was 98.2%; with SF-268 CNS, 114%; in the test with SF-295 CNS it was 113%; with SF-539 CNS it was 96.8%; in the test on UACC-257 melanoma, 98.5%. Moreover, in the test with M14 melanoma, the growth is 103%.
Consider `COc1cc2cc(NCc3ccc(F)cc3)nc(C)c2cc1OC`, for which the growth is 26.5% in the test on NCI-H23 lung; 48.5% in the test with NCI-H226 lung; 52.5% in the test with NCI-H322M lung; 54.7% in the test on HOP-62 NSCLC; 26.4% with NCI-H460 lung; 59.9% in the test with NCI-H522 lung. The growth in the test on A549/ATCC NSCLC is 47.9%; in the test with 786-0 renal, 32.2%; in the test on COLO 205 colon, 34.2%; in the test with DU-145 prostate it was 58.1%; with K-562 leukemia it was 11.7%; with MALME-3M melanoma, 87.7%. The growth in the test with MDA-MB-231 breast was 45.9%; with RXF 393 renal it was 59.7%; in the test on SF-268 CNS it was 50.7%; in the test with SF-295 CNS it was 40.7%; with SF-539 CNS, -4.69% (active); with UACC-257 melanoma, 88.8%. For the same compound, the growth in the test on M14 melanoma is 32.2%.
Consider `COc1cc2c(cc1OCCCCN1CCN(CC(=O)Nc3ccc(Cl)cc3C(=O)c3ccccc3Cl)CC1)N=CC1CCCN1C2=O` (stereo not given), for which the growth with NCI-H23 lung was -14% (active); in the test with NCI-H226 lung, -88.1% (active); in the test on NCI-H322M lung, -64% (active); in the test with HOP-62 NSCLC, -88.8% (active); in the test with NCI-H460 lung, -56.2% (active); in the test with HOP-92 NSCLC, -85.6% (active). Also, the growth in the test with NCI-H522 lung is -83.4% (active); in the test with 786-0 renal it was -94.2% (active); with COLO 205 colon it was -61.4% (active); in the test on DU-145 prostate, -95.9% (active); in the test with K-562 leukemia it was -53% (active); in the test on MALME-3M melanoma, -76.8% (active). For the same compound, the growth with MDA-MB-231 breast was -85% (active); with SF-268 CNS, -75.5% (active); with SF-295 CNS it was -94.6% (active); in the test with SF-539 CNS, -86.7% (active); in the test with M14 melanoma, -67.6% (active).
Regarding `COc1cc2c(cc1O)c(=O)n(CCN(C)C)c1c3cc4c(cc3ncc21)OCO4`, the growth in the test on NCI-H23 lung was -19.1% (active); in the test with NCI-H226 lung it was -48.7% (active); with NCI-H322M lung it was -5.9% (active); with HOP-62 NSCLC, -4.35% (active); in the test with NCI-H460 lung, -14.8% (active); in the test with NCI-H522 lung, -37% (active). Besides, the growth in the test on A549/ATCC NSCLC is -56% (active); in the test on 786-0 renal, -54.5% (active); in the test with COLO 205 colon, 45.9%; in the test on DU-145 prostate, -10.9% (active); in the test with K-562 leukemia, 2.47% (active); in the test with MALME-3M melanoma it was -57.6% (active). Further, the growth was -5.67% (active) with MDA-MB-231 breast; -51% (active) in the test with RXF 393 renal; 3.41% (active) in the test with SF-268 CNS; -5.78% (active) in the test with SF-295 CNS; -35.5% (active) in the test with SF-539 CNS; -47.6% (active) in the test on UACC-257 melanoma. Also, in the test on M14 melanoma, the growth was -23.3% (active).

The record behind these values is PubChem BioAssay (NCI).
